Rows were chosen to be rich in hits. Some 20% of all compounds tested hit in one or more screens of this group.
Pf growth 48h: P. falciparum growth inhibition at 48 hours (one generation). P. falciparum luciferase growth in erythrocytes, 48 h. 310,000 tested, 5.9% active. AID 504832. Potency, µM (doses to about 28.7 µM), hits mostly inhibitors
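Erythrocytes infected with P. falciparum carrying an integrated firefly luciferase reporter (2% hematocrit, 0.1% parasitemia final) were exposed to compounds in RPMI 1640 with 0.5% Albumax at 37 C, 5% CO2. Growth inhibition was scored as reduced luminescence.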
Pf growth 96h: P. falciparum growth inhibition at 96 hour, primary screen for plastid delayed-death inhibitors; P. falciparum luciferase reporter growth, 96 h; Potency, µM (doses to about 28.7 µM), usual class: inhibitors; 320,000 tested, 6.9% active
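P. falciparum expressing integrated firefly luciferase, in erythrocytes at 2% hematocrit, 0.05% parasitemia, incubated with compounds 96 h at 37 C, 5% CO2. Growth inhibition read as loss of luminescence; two-generation exposure targets delayed-death apicoplast inhibitors.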
Shiga toxin inh: Shiga toxin inhibition. Vero cells, Shiga toxin protein synthesis inhibition reporter. inhibition, % at 38.7 µM. 290,000 tested, 9.2% active; in the data active = inhibition mostly above about 28%, no sharp cut-off; inactive = mostly below about 43%
HCMV inh: inhibitors of human cytomegalovirus. 410,000 tested, 4.5% active. activity change, negative = inhibition, % at 57.5 µM. HFF cells, HCMV-luciferase reporter, 72 h; stronger effect = lower value. AID 1259415; in the data active = activity change below about -60%; inconclusive = no clear call, values can overlap the other calls; inactive = above about -39%
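Steps: HFFs plated, 16 h 37C; compounds added; HCMV-luciferase added to MOI 1 PFU/cell; 72 h 37C; OneGlo reagent, 5 min room temperature; luminescence read, normalized to controls.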
CHX counter: counter-screen for Shiga toxin inhibitors: cycloheximide protein synthesis inhibition. cell reporter, cycloheximide protein synthesis inhibition counterscreen. max response, %. 300,000 tested, 12% active. AID 2314; in the data active = max response mostly above about 13%, no sharp cut-off; inactive = mostly below about 14%; note: read at 38.3 µM for the half of the compounds with a filed dose
Of the large screens only hits and unclear results are named; the others gave an inactive call. Unless noted, calls come from the whole dose curve; as a rule, active = well fitted inhibition curve with a large enough effect; inconclusive = small, poorly fitted or top-dose-only effect, or another doubt; inactive = no such curve, though single readings can be large or run the other way.

COC(=O)C1CCN(C(=O)/C=C/c2ccccc2)CC1	Pf growth 96h inconclusive, Shiga toxin inh 41.3
Cc1nn(CCc2nn[nH]n2)c2nc(-c3ccccc3)cc(C(F)(F)F)c12	none
Cc1ccc(CN2c3ccccc3S(=O)(=O)c3ccccc32)cc1	none (no result: Pf growth 48h, Pf growth 96h, Shiga toxin inh, CHX counter)
COc1ccc(CCNC(=O)CNCC2CCCCC2)cc1OC	Pf growth 48h inconclusive
Cn1c(=O)cc(SCC(=O)N2CCN(Cc3ccc4c(c3)OCO4)CC2)c2ccccc21	Pf growth 96h inconclusive
CCCOc1cccc(C(=O)Nc2cc(-c3ccccc3)no2)c1	none (no result: Pf growth 48h, Pf growth 96h, Shiga toxin inh, CHX counter)
Cc1cc(C(=O)Nc2ccccc2)oc1C	Pf growth 96h inconclusive, Shiga toxin inh 121, CHX counter 39
COC(=O)CCN(c1ccccc1)S(=O)(=O)c1ccc(OC)cc1	none
COc1cc(OC)c(NC(=O)c2c(N3CCCC3=O)c3cc(C)ccc3n2C)cc1Cl	none (no result: Pf growth 48h, Pf growth 96h, Shiga toxin inh, CHX counter)
COc1ccc(/C=C/c2c([N+](=O)[O-])c(=O)n(C)c(=O)n2C)cc1OC	Pf growth 48h inconclusive
C/C(=N/NC(=O)c1ccco1)c1cccnc1	Pf growth 96h inconclusive
COc1ccc(C(c2c(NC(=O)c3ccco3)sc(C)c2C)N2CCOCC2)cc1OC (centres undefined)	Pf growth 48h 2.6µM, Pf growth 96h 4.7µM (no result: Shiga toxin inh, CHX counter)
CCS(=O)(=O)c1nc(S(=O)(=O)c2ccc(C)cc2)c(N2CCN(CCO)CC2)s1	none
OC(CNC1CCCC1)COc1ccccc1Br (centres undefined)	none
O=C(Cc1c(Cl)cccc1Cl)OCC(=O)N1CCOCC1	none (no result: Pf growth 48h, Pf growth 96h, Shiga toxin inh, CHX counter)
CCCCS(=O)CC(CS(=O)CCCC)OC(=O)c1ccc(C)cc1 (centres undefined)	none
Cc1cccc(N=C2NC(=O)/C(=C/c3cccn3C)S2)c1	Pf growth 48h inconclusive, Pf growth 96h inconclusive, Shiga toxin inh 52.2, CHX counter 26.8
C=CCN1C(=O)/C(=C2/Sc3ccc(OC)cc3N2C)SC1=Nc1ccccc1	none
COc1cccc(CNC(=O)C2CCCN(S(=O)(=O)c3c(C)[nH]c(=O)[nH]c3=O)C2)c1 (centres undefined)	none (no result: Pf growth 96h)
C=CCN1c2ccccc2[C@]23C[C@@H](C(=O)OC)N(C(=O)NCCC)C2=NC(C(=O)OC)=C(C(=O)OC)[C@H]13	Pf growth 48h 3.29µM, Pf growth 96h 4.15µM
O=C(CC(=O)NN=C1CCCCCC1)NCc1cccnc1	none
Cc1ccc2c(c1)N(C(=O)CCC(=O)O)CCO2	none
Cc1sc2nc(CN3CCOCC3)nc(N3CCOCC3)c2c1C	Pf growth 96h inconclusive (no result: Pf growth 48h)
CC1(C(=O)Nc2ccc3c(c2)OCO3)Cc2c(-c3cccc(C(F)(F)F)c3)ccnc2O1 (centres undefined)	none (no result: Pf growth 48h, Pf growth 96h, Shiga toxin inh, CHX counter)
COc1ccc(-c2cc(-c3nnc(COC(=O)c4ccc(O)cc4)o3)c3ccccc3n2)cc1OC	Pf growth 48h 9.3µM, Pf growth 96h inconclusive
O=C(C1CCCC1)N1CCC(CC2CC(c3ccc(Cl)cc3)=NO2)(C(=O)NCC2CCCCC2)CC1 (centres undefined)	Pf growth 48h inconclusive, Pf growth 96h 1µM
COc1ccc(CN2c3cc(S(=O)(=O)N4CCOCC4)ccc3N3CCCC32)cc1 (centres undefined)	Pf growth 96h 8.28µM (no result: Pf growth 48h)
Cc1ccc(NCc2cccn2-c2nnc(N3CCC(C(=O)NCCC(C)C)CC3)s2)cc1	HCMV inh -67.5 (no result: Pf growth 48h, Pf growth 96h, Shiga toxin inh, CHX counter)
Cc1nn(CCc2nc(-c3ccco3)cs2)c2[nH]c(=O)cc(C(F)(F)F)c12	Pf growth 96h 9.3µM (no result: Pf growth 48h)
C[C@H](CO)N1C[C@H](C)[C@@H](CN(C)C)Oc2c(NS(=O)(=O)c3ccc(F)cc3)cccc2C1=O	HCMV inh -73.0 (no result: Pf growth 48h, Pf growth 96h, Shiga toxin inh, CHX counter)
Cc1cc(OCC(=O)N2CCOCC2)ccc1[N+](=O)[O-]	Shiga toxin inh 58, CHX counter 25
O=C(NCc1ccccc1)c1ccc(NC(=O)C2CCCO2)cc1 (centres undefined)	Pf growth 96h inconclusive
Cc1ccc2nc(/C(C#N)=C\c3ccc(Oc4ccc([N+](=O)[O-])cn4)cc3)[nH]c2c1	Pf growth 48h 9.3µM, Pf growth 96h inconclusive
COc1cc(-c2nc3ccccn3c2NCC2CCCO2)ccc1O (centres undefined)	none
CC(=O)N1c2ccc(S(=O)(=O)N3CCC(C(=O)Nc4cccc(Cl)c4)CC3)cc2CC1C (centres undefined)	Pf growth 48h inconclusive, HCMV inh -88
O=C(CCCn1c(=S)[nH]c2ccsc2c1=O)Nc1ccc(F)cc1	none (no result: Pf growth 48h, Pf growth 96h, Shiga toxin inh, CHX counter)
Cc1ccc(NC2=C/C(=N/S(=O)(=O)c3cccs3)c3ccccc3C2=O)cc1	Pf growth 48h inconclusive, Shiga toxin inh 145, HCMV inh -102, CHX counter 48
CCOC(=O)Cn1nc(C)c(NC(=O)COc2ccc(C)c(C)c2)c1C	HCMV inh -61
